Data taken from PubChem BioAssay.
Values joined by “and” are separate entries in the source; they are usually repeats but may differ in a detail not shown here. Equal values may be shown once.

Each compound was assayed on XIP peptide (Xip251-270) binding (assay: small-molecule binders of XIP peptide, primary screen, biochemical, small-molecule microarray, fluorescence 635/667 nm, 0.1 µg/mL protein (AID 1182)). Conditions: fluorescent protein binding, 635 nm, higher = more signal, called active from +8 up or from −8 down.

Composite z-score, inactive:
CO[C@H]1COC(=O)[C@H](C)NC(=O)CC=C[C@@H](C)[C@H](OC)COC(=O)CC=C[C@@H]1C 0.195
C=CCN(C(=O)C1N(CCOCCO)C(=O)C2C(C(=O)O)C3C=CC21O3)C(C)(C)C (stereo not given) -0.348 and -0.346
O=C(NN=C1C[C@@H](O)[C@@H](O)[C@@H]2[C@@H]3C(=O)N(Cc4ccc5c(c4)OCO5)C(=O)[C@@H]3CC[C@H]12)OCc1ccccc1 0.974
CC(C)=CCCC(C)=CCON=C1C[C@@H](O)[C@@H](O)[C@@H]2[C@@H]3C(=O)N([C@@H](C)c4ccccc4)C(=O)[C@@H]3CC[C@H]12 1.32
C=CC[C@H](O)c1ccc(OCCO)cc1 0.179 and 0.125
O=c1n(-c2ccccc2)c(=O)n2n1CC[C@@H]1C(=NOC[C@@H](O)COCc3ccco3)[C@H]3O[C@H]3[C@@H](O)[C@@H]12 0.0643 and 0.158
COC(=O)C1=C(C)N(Cc2ccccc2)C2=C3C(=O)N(C)C(=O)[C@@H]3[C@@](O)(C(=O)OC)C(=O)N2[C@@H]1c1ccccc1 0.214 and -0.566
CC(C)N1CC=CC23O[C@@H]4C=CCCOC(=O)C4[C@H]2C(=O)N(C(C)CO)[C@@H]3C1=O (stereo not given in full) 1.78 and 0.425
C=CCN(Cc1ccccc1)C(=O)C1N(CCCCCCO)C(=O)C2C(C(=O)O)C3C=CC21O3 (stereo not given) -0.0934 and -0.383
CC(C)=NOCc1ccc(-c2cn([C@@H]3COC[C@H]3O)nn2)cc1 0.364
C[C@@H](ON=C1[C@H]2CCn3c(=O)n(-c4ccccc4)c(=O)n3[C@H]2[C@H](O)[C@@H]2O[C@H]12)c1cn([C@H](CO)Cc2ccccc2)nn1 0.764
C=C[C@H](C)[C@@H](O)c1ccc(OCCO)cc1 -0.301 and -0.375
CC(C)CON=C1C[C@@H](O)[C@@H](O)[C@@H]2[C@@H]3C(=O)N(c4cccc(Oc5ccccc5)c4)C(=O)[C@@H]3CC[C@H]12 0.0483
CC(CO)N1C(=O)[C@@H]2C3C(=O)OCCC=C[C@H]3OC23C=CCN(Cn2nnc4ccccc42)C(=O)[C@@H]13 (stereo not given in full) 0.287 and 0.0057
C=C(C)C(=O)OC[C@@H]1CN2[C@@H](CC[C@@H](C)[C@@H]2c2ccc(Br)cc2)C(=O)O1 0.0138
C[C@@H]1CC[C@@H](C(=O)O)N[C@H]1c1ccc(-c2ccco2)cc1 1.06
COC(=O)C1=C(C)N(Cc2ccccc2)[C@]23O[C@](C(=O)OC)(C(=O)N2[C@@H]1c1ccccc1)[C@@H](c1ccccc1)[C@@H]3C(=O)c1ccccc1 0.114 and 0.416
COC(=O)CC=C[C@@H](C)[C@@H](CO)NS(=O)(=O)c1ccc(C)cc1 -0.468 and 0.212
CO[C@@H]1COC(=O)CC=C[C@H](C)COC(=O)[C@H](C)NC(=O)CC=C[C@H]1C -0.0437
C[C@@H](c1ccccc1)N1C(=O)[C@H]2[C@H]3[C@H](O)[C@H](O)CC(=O)[C@@H]3CC[C@H]2C1=O -0.415
C=CCN(C(=O)C1N(C(C)(C)CO)C(=O)C2C(C(=O)O)C3C=CC21O3)C(C)(C)C (stereo not given) -0.651 and 0.11
CCOC(=O)C[C@H]1[C@H](OC(=O)c2ccccc2-c2ccccc2)[C@@H](NC(=O)Cc2ccc(OC)cc2)c2cc(OCCCO)ccc2N1C(=O)c1ccc2ccccc2n1 -0.432 and 0.387
C=CCN(CCCCC)C(=O)C1N(c2ccc(CCO)cc2)C(=O)C2C(C(=O)O)C3C=CC21O3 (stereo not given) -0.53 and -0.482
COc1ccc(O[C@H]2C=C[C@@H](c3ccccc3)O[C@@H]2COC(=O)CCC(C)=NO[C@H](C)c2cn([C@H](CO)Cc3ccccc3)nn2)cc1 0.31 and 0.164
C=CCN(CCCC)C(=O)C1N(c2ccc(CCO)cc2)C(=O)C2C(C(=O)O)C3C=CC21O3 (stereo not given) -1.72 and -1.1
Cc1ccc(S(=O)(=O)OC[C@@H]2CN3[C@@H](CC[C@@H](C)[C@@H]3c3ccc(Br)cc3)C(=O)O2)cc1 0.589 and -0.699
Cc1ccc(S(=O)(=O)N[C@H]2COC(=O)[C@@H](Cc3ccccc3)NC(=O)[C@@H](C)COC(=O)CC=C[C@@H]2C)cc1 0.124 and 0.125
O=C1[C@H]2[C@H]3[C@H](O)[C@H](O)CC(=NOCc4ccccc4)[C@H]3CC[C@H]2C(=O)N1Cc1ccccc1 -0.0784
CON(C)C(=O)c1nnc2c3ccccc3n(S(=O)(=O)c3ccc(C)cc3)c2n1 0.41 and 0.536
CCOC(=O)NN=C1C[C@@H](O)[C@@H](O)[C@@H]2[C@@H]3C(=O)N(Cc4ccc5c(c4)OCO5)C(=O)[C@@H]3CC[C@@H]12 0.483
C=CCN(Cc1ccccc1)C(=O)C(c1cccs1)N(C(=O)/C=C\C(=O)O)c1c(Cl)cccc1CO (stereo not given) -0.422 and -0.522
CCCNC(=O)OC[C@H]1O[C@H](CCON=C(C)CCC(=O)OC[C@H]2O[C@H](C#Cc3ccccc3)C=C[C@@H]2Oc2ccc(C)cc2)C=C[C@@H]1Oc1ccc(OC)cc1 -0.238
CCOC(=O)c1ccc(NC(=O)O[C@H]2[C@H](OC(=O)Nc3ccccc3)[C@H](OC(=O)Nc3ccccc3)[C@@H](OC)O[C@@H]2CO)cc1 0.706 and 1.24
CC(C)C(=O)N[C@@H]1CCCN1C(=O)C=Cc1ccccc1 0.36
CCOC(=O)[C@H](CC(C)C)NC(=O)CCC1CC(OC(=O)NCc2cccc3ccccc23)CC2(CCCC(COC(=O)NCc3ccccc3)O2)O1 (stereo not given in full) -0.17
C=C[C@H](C)[C@H](O)c1ccc(O)c2ccccc12 -0.389 and -0.742
C=CCN(C(=O)C1N(CCCCCCO)C(=O)C2C(C(=O)O)C3C=CC21O3)C(C)(C)C (stereo not given) -0.501 and -0.559
COC(=O)[C@H](C)NC(=O)CCC1CC(OC(=O)NCCc2ccc(F)cc2)CC2(CCCC(COC(=O)NCCCN3CCCC3=O)O2)O1 (stereo not given in full) 0.348
C#CCCCON=C1C[C@@H](O)[C@@H](O)[C@@H]2[C@@H]3C(=O)N(C4CCCCC4)C(=O)[C@@H]3CC[C@H]12 0.57
CO[C@@H]1COC(=O)CC=C[C@H](C)[C@@H](NS(=O)(=O)c2ccc(C)cc2)COC(=O)CC=C[C@@H]1C 1.11 and 0.147
